Screen size: about 5,500 compounds; about 2,000 (36%) were called active. Inconclusive results (about 18%) are left out. Rule as the data show it: active = normalized growth mostly below about 0.91 (no sharp cut-off); inconclusive = no clear call, values can overlap the other calls; inactive = mostly above about 0.92. Some of the results follow.
Assay: chemical genetic growth profiling, strain panel (AID 1159580);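 also: tested at 20 µM; growth read once vehicle control cultures reached saturation at 30 °C; 1 = growth at the plate median or of vehicle wells; lower values mean less growth of the strain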
Settings: growth OD
[1] = S. cerevisiae deletion strains, locus YAR019C, strain CDC15, active compounds read low
[2] = S. cerevisiae deletion strains, locus YBL105C, strain PKC1, active compounds read low
[3] = S. cerevisiae deletion strains, locus YBR135W, strain CKS1, active compounds read low
[4] = S. cerevisiae deletion strains, locus YBR136W, strain MEC1, active compounds read low
[5] = S. cerevisiae deletion strains, locus YBR160W, strain CDC28, active compounds read low
[6] = S. cerevisiae deletion strains, locus YDL017W, strain CDC7, active compounds read low
[7] = S. cerevisiae deletion strains, locus YDL028C, strain MPS1, active compounds read low
[8] = S. cerevisiae deletion strains, locus YDL101C, strain DUN1, active compounds read low
[9] = S. cerevisiae deletion strains, locus YDL108W, strain KIN28, active compounds read low
[10] = S. cerevisiae deletion strains, locus YDL132W, strain cdc53, active compounds read low
[11] = S. cerevisiae deletion strains, locus YDL214C, strain PRR2, active compounds read low
[12] = S. cerevisiae deletion strains, locus YDR052C, strain DBF4, active compounds read low
[13] = S. cerevisiae deletion strains, locus YDR054C, strain cdc34, active compounds read low
[14] = S. cerevisiae deletion strains, locus YDR226W, strain ADK1, active compounds read low
[15] = S. cerevisiae deletion strains, locus YDR477W, strain SNF1, active compounds read low
[16] = S. cerevisiae deletion strains, locus YER123W, strain YCK3, active compounds read low
[17] = S. cerevisiae deletion strains, locus YER133W, strain GLC7, active compounds read low
[18] = S. cerevisiae deletion strains, locus YFL009W, strain cdc4, active compounds read low
[19] = S. cerevisiae deletion strains, locus YFL029C, strain CAK1, active compounds read low
[20] = S. cerevisiae deletion strains, locus YFR003C, strain YPI1, active compounds read low
[21] = S. cerevisiae deletion strains, locus YFR019W, strain FAB1, active compounds read low
[22] = S. cerevisiae deletion strains, locus YFR028C, strain CDC14, active compounds read low
[23] = S. cerevisiae deletion strains, locus YGR040W, strain KSS1, active compounds read low
[24] = S. cerevisiae deletion strains, locus YGR052W, strain FMP48, active compounds read low
[25] = S. cerevisiae deletion strains, locus YGR092W, strain DBF2, active compounds read low
[26] = S. cerevisiae deletion strains, locus YHR030C, strain SLT2, active compounds read low
[27] = S. cerevisiae deletion strains, locus YHR079C, strain IRE1, active compounds read low
[28] = S. cerevisiae deletion strains, locus YHR082C, strain KSP1, active compounds read low
[29] = S. cerevisiae deletion strains, locus YHR205W, strain SCH9, active compounds read low
[30] = S. cerevisiae deletion strains, locus YIL147C, strain SLN1, active compounds read low
[31] = S. cerevisiae deletion strains, locus YJL095W, strain BCK1, active compounds read low
[32] = S. cerevisiae deletion strains, locus YJL128C, strain PBS2, active compounds read low
[33] = S. cerevisiae deletion strains, locus YJL157C, strain FAR1, active compounds read low
[34] = S. cerevisiae deletion strains, locus YJR016C, strain ILV3, active compounds read low
[35] = S. cerevisiae deletion strains, locus YJR066W, strain TOR1 (second series), active compounds read low
[36] = S. cerevisiae deletion strains, locus YJR066W, strain TOR1, active compounds read low
[37] = S. cerevisiae deletion strains, locus YKL048C, strain ELM1, active compounds read low
[38] = S. cerevisiae deletion strains, locus YKL067W, strain YNK1, active compounds read low
[39] = S. cerevisiae deletion strains, locus YKL101W, strain HSL1, active compounds read low
[40] = S. cerevisiae deletion strains, locus YKL193C, strain SDS22, active compounds read low
[41] = S. cerevisiae deletion strains, locus YKL203C, strain TOR2, active compounds read low
[42] = S. cerevisiae deletion strains, locus YLR113W, strain HOG1, active compounds read low
[43] = S. cerevisiae deletion strains, locus YLR133W, strain CKI1, active compounds read low
[44] = S. cerevisiae deletion strains, locus YLR403W, strain SFP1, active compounds read low
[45] = S. cerevisiae deletion strains, locus YML070W, strain DAK1, active compounds read low
[46] = S. cerevisiae deletion strains, locus YMR001C, strain CDC5, active compounds read low
[47] = S. cerevisiae deletion strains, locus YMR205C, strain PFK2 (second series), active compounds read low
[48] = S. cerevisiae deletion strains, locus YMR277W, strain FCP1, active compounds read low
[49] = S. cerevisiae deletion strains, locus YNL006W, strain LST8, active compounds read low
[50] = S. cerevisiae deletion strains, locus YNL020C, strain ARK1, active compounds read low
[51] = S. cerevisiae deletion strains, locus YNL161W, strain CBK1, active compounds read low
[52] = S. cerevisiae deletion strains, locus YNL183C, strain NPR1, active compounds read low
[53] = S. cerevisiae deletion strains, locus YNL207W, strain RIO2, active compounds read low
[54] = S. cerevisiae deletion strains, locus YNL222W, strain SSU72, active compounds read low
[55] = S. cerevisiae deletion strains, locus YNL307C, strain MCK1 (second series), active compounds read low
[56] = S. cerevisiae deletion strains, locus YOL078W, strain AVO1, active compounds read low
[57] = S. cerevisiae deletion strains, locus YOL136C, strain PFK27, active compounds read low
[58] = S. cerevisiae deletion strains, locus YOR061W, strain CKA2, active compounds read low
[59] = S. cerevisiae deletion strains, locus YOR119C, strain RIO1, active compounds read low
[60] = S. cerevisiae deletion strains, locus YOR231W, strain MKK1, active compounds read low
[61] = S. cerevisiae deletion strains, locus YOR329C, strain SCD5, active compounds read low
[62] = S. cerevisiae deletion strains, locus YPL031C, strain PHO85, active compounds read low
[63] = S. cerevisiae deletion strains, locus YPL153C, strain RAD53, active compounds read low
[64] = S. cerevisiae deletion strains, locus YPL204W, strain HRR25, active compounds read low
[65] = S. cerevisiae deletion strains, locus YPL209C, strain IPL1, active compounds read low
[66] = S. cerevisiae deletion strains, locus YPL256C, strain CLN2, active compounds read low
[67] = S. cerevisiae deletion strains, locus YPR025C, strain CCL1, active compounds read low
[68] = S. cerevisiae deletion strains, locus YPR106W, strain ISR1, active compounds read low
[69] = S. cerevisiae deletion strains, locus YPR111W, strain DBF20, active compounds read low
[70] = S. cerevisiae deletion strains, strain NNK1, active compounds read low
[71] = S. cerevisiae deletion strains, strain TSCII, active compounds read low

Measured: normalized growth

Cc1nn(Cc2cccc(C(=O)O/N=C(/N)c3ccc(Cl)cc3)c2)c(C)c1Br
inactive: [1] 0.982 | [2] 0.978 | [3] 0.971 | [4] 0.977 | [5] 0.973 | [6] 0.974 | [7] 0.981 | [8] 0.987 | [9] 0.972 | [10] 0.979 | [11] 0.972 | [12] 0.98 | [13] 0.973 | [14] 0.978 | [15] 0.915 | [16] 0.929 | [17] 0.953 | [18] 0.965 | [19] 0.991 | [20] 0.982 | [21] 0.974 | [22] 0.962 | [23] 0.93 | [24] 1.03 | [25] 0.978 | [26] 1.01 | [27] 1.1 | [28] 1.07 | [29] 0.999 | [30] 0.984 | [31] 0.932 | [32] 1.01 | [33] 0.985 | [34] 0.977 | [35] 0.954 | [36] 1.08 | [37] 0.968 | [38] 0.958 | [39] 0.924 | [40] 0.98 | [41] 1.02 | [42] 0.915 | [43] 0.972 | [44] 0.93 | [45] 0.947 | [46] 0.983 | [47] 0.965 | [48] 0.973 | [49] 0.99 | [50] 0.972 | [51] 0.984 | [52] 0.997 | [53] 0.984 | [54] 0.979 | [55] 1 | [56] 0.977 | [57] 0.955 | [58] 0.955 | [59] 1.01 | [60] 0.927 | [61] 0.98 | [62] 0.929 | [63] 0.81 | [64] 0.942 | [65] 0.987 | [66] 1.03 | [67] 0.978 | [68] 0.99 | [69] 0.995 | [70] 0.998 | [71] 0.987

N/C(=N/OC(=O)c1ccccc1Cl)c1ccc2nonc2c1
active: [26] 0.825
inactive: [1] 0.967 | [2] 0.963 | [3] 0.962 | [4] 0.966 | [5] 0.959 | [6] 0.968 | [7] 0.964 | [8] 0.977 | [9] 0.973 | [10] 0.958 | [11] 0.978 | [12] 0.976 | [13] 0.95 | [14] 0.975 | [15] 0.989 | [16] 0.977 | [17] 0.961 | [18] 0.965 | [19] 0.963 | [20] 0.972 | [21] 0.956 | [22] 0.977 | [23] 0.976 | [24] 1.05 | [25] 0.847 | [27] 0.963 | [28] 1.01 | [29] 0.971 | [30] 0.96 | [31] 0.904 | [32] 0.985 | [33] 0.977 | [34] 0.966 | [35] 0.915 | [36] 0.947 | [37] 0.985 | [38] 0.986 | [39] 0.991 | [40] 0.965 | [41] 1.01 | [42] 0.96 | [43] 0.994 | [44] 0.96 | [45] 0.99 | [46] 0.97 | [47] 0.984 | [48] 0.963 | [49] 0.974 | [50] 0.98 | [51] 0.973 | [52] 0.955 | [53] 0.964 | [54] 0.968 | [55] 0.982 | [56] 0.972 | [57] 0.983 | [58] 0.985 | [59] 1.07 | [60] 0.96 | [61] 0.97 | [62] 0.966 | [63] 0.959 | [64] 0.95 | [65] 0.968 | [66] 0.963 | [67] 0.962 | [68] 0.981 | [69] 0.974 | [70] 0.98 | [71] 0.962

N/C(=N/OC(=O)C(Cl)Cl)c1cccc(Cl)c1Cl
inactive: S. cerevisiae deletion strains, locus YAL013W, strain DEP1, active compounds read low 1.02 | S. cerevisiae deletion strains, locus YBR229C, strain ROT2, active compounds read low 0.978 | [8] 0.943 | S. cerevisiae deletion strains, locus YDR150W, strain NUM1, active compounds read low 1 | S. cerevisiae deletion strains, locus YEL061C, strain CIN8, active compounds read low 0.997 | S. cerevisiae deletion strains, locus YGR078C, strain PAC10, active compounds read low 0.973 | [26] 0.94 | S. cerevisiae deletion strains, locus YHR087W, strain rtc3, active compounds read low 0.971 | S. cerevisiae deletion strains, locus YJR043C, strain POL32, active compounds read low 0.979 | S. cerevisiae deletion strains, locus YJR075W, strain HOC1, active compounds read low 0.925 | S. cerevisiae deletion strains, locus YKL190W, strain CNB1, active compounds read low 0.982 | S. cerevisiae deletion strains, locus YLR039C, strain RIC1, active compounds read low 0.936 | S. cerevisiae deletion strains, locus YLR058C, strain SHM2 (second series), active compounds read low 0.968 | S. cerevisiae deletion strains, locus YLR085C, strain ARP6, active compounds read low 1.04 | S. cerevisiae deletion strains, locus YLR262C, strain YPT6, active compounds read low 0.921 | S. cerevisiae deletion strains, locus YML094W, strain GIM5, active compounds read low 1.03 | S. cerevisiae deletion strains, locus YMR219W, strain ESC1, active compounds read low 0.984 | S. cerevisiae deletion strains, locus YMR263W, strain SAP30, active compounds read low 0.992 | S. cerevisiae deletion strains, locus YNL153C, strain GIM3, active compounds read low 1.01 | S. cerevisiae deletion strains, locus YNL298W, strain CLA4 (second series), active compounds read low 0.965 | S. cerevisiae deletion strains, locus YNL322C, strain KRE1, active compounds read low 0.98 | S. cerevisiae deletion strains, locus YNR030W, strain Alg12, active compounds read low 1 | S. cerevisiae deletion strains, locus YOL006C, strain TOP1, active compounds read low 0.939 | S. cerevisiae deletion strains, locus YPL055C, strain LGE1, active compounds read low 1.03 | S. cerevisiae deletion strains, locus YPL241C, strain CIN2, active compounds read low 0.907 | S. cerevisiae deletion strains, locus YPR135W, strain CTF4, active compounds read low 1.22 | S. cerevisiae strains, strain wild type, active compounds read low 0.972
